Records with an inconclusive call do not appear. Calls of active or inactive are those of the source. Rule for the calls: active = hit-call score of the fitted dose curve at least 0.9, where 1 is the maximum; inconclusive = response in the unintended direction; inactive = score below 0.9.
read-out: alkyl and aryl transferase (GSTA2), GSTA2 (gene 2939); assay: CLD_GSTA2_6hr: CellzDirect (CLD) Gene Expression Assay for alkyl and aryl transferase (GSTA2) at 6 hours (AID 2283666)
Procedure: CLD_6hr is a cell-based, multiplexed-readout assay that uses hepatocyte, a human liver primary cell, with measurements taken at 6 hours after chemical dosing in a 96-well plate.CLD_GSTA2_6hr is one of 16 assay component(s) measured or calculated from the CLD_6hr assay. It is designed to make measurements of mRNA induction, a form of inducible reporter, as detected with chemiluminescence signals by Quantitative Nuclease Protection Assay (qNPA) technology.Data from the assay component CLD_GSTA2_6hr was analyzed at the endpoint, CLD_GSTA2_6hr, in the positive analysis fitting direction relative to DMSO as the negative control and baseline of activity. Using a type of inducible reporter, gain-of-signal activity can be used to understand changes in the reporter gene as they relate to the gene GSTA2. Furthermore, this assay endpoint can be referred to as a primary readout. To generalize the intended target to other relatable targets, this assay endpoint is annotated to the transferase intended target family, where subfamily is alkyl and aryl transferase.
Human hepatocyte cultures were treated daily for two consecutive days with fresh dosing solutions containing appropriate concentrations of the 320 ToxCast chemicals (chemical identities were blinded to CellzDirect and other ToxCast collaborators), vehicle control (0.2% DMSO), and positive control inducers as summarized in Table 1. Due to the large number of treatment groups and chemicals examined, the ToxCast chemicals were divided into two groups (spanning two independent cultures of hepatocytes from separate donor preparations (Hu778: ToxCast plates 1 and 2; Hu776: ToxCast plates 3 and 4). Each preparation of human hepatocyte cultures was treated with respective vehicle control, medium only control, set of six positive controls/reference chemicals for the five hepatic receptor pathways, and a subset of eight of the ToxCast chemicals (indoxacarb, pyrithiobac-sodium, norflurazon, cyhalofop-butyl, methomyl, thiram, acetochlor, and propiconazole). These replicate data, coupled with internal replicates designed within the blinded ToxCast chemical library, provided additional data to evaluate interindividual differences between hepatocyte preparations and their potential impact on chemical profiles.Cell morphology and integrity were evaluated using phase-contrast microscopy as an indicator of hepatocyte cell health (Tyson & Green, 1987). Cultures for each treatment group (i.e., media, vehicle [0.2% DMSO], positive control inducers [multiple concentrations], and the ToxCast chemicals [multiple concentrations]) were observed and cell morphology was assessed relative to vehicle control cultures at each harvest time point (0, 6, 24, or 48 h). […] Images were evaluated at the conclusion of the study to assess changes in cell integrity and account for the effects of chemical exposure on uncharacteristic changes in concentration-dependent gene expression profiles. The results from these determinations of apparent cytotoxicity were annotated (yes/no) alongside the corresponding qNPA data for reference.At the conclusion of each treatment period, hepatocyte cultures (96-well) were washed with 1 volume of HBSS, lysed by addition of 25 ul ArrayPlate lysis buffer (HTG, Tucson, AZ), and 70 ul/well of Denaturation Oil, denatured by incubation at 95C for 10 min, and frozen at approximately -70C until analysis by nuclease protection assay (qNPA) (Roberts et al., 2007). For qNPA analysis, cell lysates were thawed at 50C for approximately 30 min, qNPA probes were added, and samples were incubated at 95C for 10 min to begin the detection process by denaturing the target RNA, dissociating the duplexes and secondary structure hybridization. At the conclusion of the hybridization period, S1 nuclease reagent was added to each sample to digest all nonprotected nucleotides at 50C for 60-90 min. […]

Structure (SMILES) | outcome
O=C(Nc1ccccc1)Nc1ccnc(Cl)c1 | inactive
CCCCNC(=O)OCC#CI | inactive
Cc1ccc(-c2c(Cl)nc(C#N)n2S(=O)(=O)N(C)C)cc1 | inactive
CC(C)(C)c1ccc(CSc2cnn(C(C)(C)C)c(=O)c2Cl)cc1 | inactive
CCON=C(CC)C1=C(O)CC(c2c(C)cc(C)cc2C)CC1=O (stereo not drawn) | inactive
COc1nc(C)nc(NC(=O)NS(=O)(=O)c2ccccc2CCC(F)(F)F)n1 | inactive
CN(C)C(=S)SSC(=S)N(C)C | inactive
CCc1nn(C)c(C(=O)NCc2ccc(C(C)(C)C)cc2)c1Cl | inactive
COC(=O)C=C(C)OP(=O)(OC)OC | inactive
CC(C)Oc1cc(-n2nc(C(C)(C)C)oc2=O)c(Cl)cc1Cl | inactive
Cc1c(F)c(F)c(COC(=O)C2C(/C=C(\Cl)C(F)(F)F)C2(C)C)c(F)c1F (stereo not drawn) | inactive
CCOC(=O)CC(SP(=S)(OC)OC)C(=O)OCC (stereo not drawn) | inactive
C=CCC1=C(C)[C@@H](OC(=O)[C@@H]2[C@@H](C=C(C)C)C2(C)C)CC1=O | inactive
CNC(=O)ON=CC(C)(C)SC | inactive
C=CCC1=C(C)C(OC(=O)C2C(C=C(C)C)C2(C)C)CC1=O (stereo not drawn) | inactive
CCCCNC(=O)n1c(NC(=O)OC)nc2ccccc21 | inactive
CO/C=C(/C(=O)OC)c1ccccc1Oc1cc(Oc2ccccc2C#N)ncn1 | inactive

Structure (SMILES) | outcome
O=C(O)c1nc(Cl)ccc1Cl | inactive
COP(N)(=O)SC (stereo not drawn) | inactive
COc1nc(NC(C)C)nc(NC(C)C)n1 | inactive
CC(Oc1ccc(Cl)cc1Cl)C(=O)O (stereo not drawn) | inactive
Cc1cc(Cl)ccc1OCC(=O)O | inactive
COC(=O)C(C)Oc1ccc(Oc2ccc(Cl)cc2Cl)cc1 (stereo not drawn) | inactive
N#Cc1cc(Br)c(O)c(Br)c1 | inactive
CCNc1nc(Cl)nc(NC(C)C)n1 | inactive
CCOP(=S)(OCC)SCn1c(=O)oc2cc(Cl)ccc21 | inactive
CCOc1cc(Oc2ccc(C(F)(F)F)cc2Cl)ccc1[N+](=O)[O-] | inactive
COC(=O)N(OC)c1ccccc1COc1ccn(-c2ccc(Cl)cc2)n1 | inactive
O=C(O)COc1nc(Cl)c(Cl)cc1Cl | inactive
Oc1ccccc1-c1ccccc1 | inactive
COc1nc(C)nc(NC(=O)NS(=O)(=O)c2ccccc2Cl)n1 | inactive
C#CCOS(=O)OC1CCCCC1Oc1ccc(C(C)(C)C)cc1 (stereo not drawn) | inactive
N#Cc1nn(-c2c(Cl)cc(C(F)(F)F)cc2Cl)c(N)c1S(=O)C(F)(F)F (stereo not drawn) | inactive
